Data reported in PubChem BioAssay (NCI).
The panel holds about 83,000 compounds, 20% with a hit somewhere; the sample as a whole holds those more often.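 How to read the values: 0–100, growth inhibition (40 = 60% inhibited); 0, no net growth; -100 to 0, cell death (-40 = 40% of starting cells died; -100 = all dead).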 Active and inactive are the calls of the source. Rule for the calls: active = growth percent below 10; inactive = the rest.

What was measured:
Test in all cases: NCI-60 one-dose screen, 48 h (100 = growth as untreated, 0 = no growth, -100 = all killed)
Conditions in all cases: 10 µM unless noted
[1] = system: DU-145 prostate
[2] = system: K-562 leukemia
[3] = system: MALME-3M melanoma
[4] = system: MDA-MB-231 breast
[5] = system: RXF 393 renal
[6] = system: SF-268 CNS
[7] = system: SF-295 CNS
[8] = system: SF-539 CNS
[9] = system: UACC-257 melanoma
[10] = system: M14 melanoma
[11] = system: HCT-15 colon
[12] = system: HT29 colon
[13] = system: SNB-75 CNS
[14] = system: SNB-19 CNS
[15] = system: U251 CNS
[16] = system: PC-3 prostate
[17] = system: SK-MEL-5 melanoma
[18] = system: UACC-62 melanoma
[19] = system: LOX IMVI melanoma
[20] = system: SK-MEL-28 melanoma

Measured: growth

CC(=O)O[C@H]1C[C@@]2(C)[C@@H](C[C@@H](O)[C@H]3[C@@]4(C)CC[C@H](N5CCCC5)[C@@H](C)[C@@H]4CC[C@@]32C)/C1=C(\CCC=C(C)C)C(=O)O
inactive: [1] 105% | [2] 14.8% | [3] 95.6% | [4] 109% | [5] 98.9% | [6] 98.9% | [7] 96.3% | [8] 96.1% | [9] 98.1% | [10] 92.2% | [11] 94.5% | [12] 103% | [13] 97.7% | [14] 99.6% | [15] 99.5% | [16] 92.8% | [17] 96.2% | [18] 94.9% | [19] 97% | [20] 92.9%

CSc1nc(CC(C)C)c(C#N)c(=O)n1C
inactive: [1] 70.7% | [2] 68.8% | [3] 58.4% | [4] 47.3% | [5] 58.7% | [6] 65.7% | [7] 73.9% | [8] 75.9% | [9] 78.6% | [10] 70.7% | [11] 46.1% | [12] 69.7% | [13] 61% | [14] 82.1% | [15] 81.8% | [16] 62.9% | [18] 53.8% | [19] 68.4% | [20] 68.3%

O=C1/C(=C/c2cccc([N+](=O)[O-])c2)COc2ccc(O)c(O)c21
active: [1] 2.4% | [2] 6.45% | [3] -53.3% | [4] -76.9% | [5] -81.3% | [6] -4.32% | [8] -89.1% | [9] 3.37% | [10] -63.9% | [11] -3.34% | [12] -12% | [13] 7.32% | [14] -47.3% | [15] -89% | [16] -38.9% | [18] -83.3% | [19] -93.6% | [20] -48.3%
inactive: [7] 58.6%

COc1cc2nc3cc([N+](=O)[O-])ccc3c(NCCCNCCO)c2cc1OC
active: [1] -31.2% | [2] -19% | [3] -82.6% | [4] -54.5% | [5] -58.8% | [6] -46.8% | [7] -20.7% | [8] -36.2% | [9] -53.4% | [10] -66.5% | [12] 1.17% | [13] -74.2% | [14] -19% | [15] -45.5% | [16] -66.8% | [17] -93.9% | [18] -65.2% | [19] -63.7% | [20] -53.1%
inactive: [11] 41.2%

CN(C)c1ccc(/C=C/C2=[N+](C)c3ccccc3C2(C)C)cc1
inactive: [1] 25.3% | [2] 14.2% | [5] 39.9% | [6] 20.9% | [8] 16.9% | [9] 12.6% | [10] 18.4% | [11] 39.5% | [12] 12.5% | [13] 36.3% | [14] 13.2% | [15] 19.2% | [19] 15.2% | [20] 35.4%
active: [3] -6.64% | [4] 3.11% | [7] 0.915% | [16] 4.64% | [18] 9.39%

O=C(CSc1nnc(-c2ccc(Cl)c(Cl)c2)n1-c1ccccc1)Nc1ccc(C(=O)/C=C/c2ccc(Cl)cc2)cc1
inactive: [1] 98.3% | [2] 81.9% | [3] 94.6% | [4] 86.5% | [5] 92.1% | [6] 92.2% | [7] 98.2% | [8] 97.9% | [9] 77.3% | [10] 82.2% | [11] 92.3% | [12] 85.9% | [13] 69.9% | [14] 94.1% | [15] 84% | [16] 62.5% | [17] 93.1% | [18] 76.7% | [19] 97.5% | [20] 104%

Nc1ncc(-c2ccc3ncnc(N4CCc5ccc(Cl)cc54)c3c2)cn1
inactive: [1] 10% | [2] 10.5% | [6] 11.2% | [14] 14.1%
active: [3] -17.4% | [4] -3.01% | [5] -29.4% | [7] -7.57% | [8] -68.8% | [9] 8.1% | [10] 8.74% | [11] 7.19% | [12] 1.74% | [13] -11.6% | [15] 9.31% | [16] 8.82% | [18] -23.6% | [19] 1.27% | [20] -6.35%

CN(Cc1ccccc1)c1nc(Cl)c(C2CC(c3ccc(Cl)cc3)=NN2c2cc(Cl)cc(Cl)c2)s1 (stereo unspecified)
inactive: [1] 109% | [2] 87% | [3] 97.3% | [4] 110% | [5] 104% | [6] 100% | [7] 95.3% | [8] 106% | [9] 110% | [10] 96.1% | [11] 98.8% | [12] 92.9% | [13] 90.4% | [14] 108% | [15] 109% | [16] 92.5% | [17] 107% | [18] 98.1% | [19] 97.8% | [20] 112%

Cn1cc(-c2csc(-c3cn(C)c4ccc(F)cc34)n2)c2cnccc21
active: [1] -6.44% | [2] -60.3% | [3] -92.5% | [4] -33.1% | [5] -85.5% | [6] -60.3% | [7] -81.1% | [8] -92.5% | [9] -73.1% | [10] -80% | [11] -46.4% | [12] -66.8% | [13] -73% | [14] 3.63% | [15] -89.5% | [17] -94.1% | [18] -69.4% | [19] -90% | [20] -95.9%
inactive: [16] 10.5%

CSc1nc(N)c2c(n1)NC(c1ccccc1)C1CCc3ccccc3C1=N2 (stereo unspecified)
inactive: [1] 74.5% | [2] 47.7% | [3] 113% | [4] 71.9% | [5] 84.4% | [6] 60.1% | [7] 41.7% | [8] 102% | [9] 88.7% | [10] 55.7% | [11] 46.8% | [12] 42.7% | [13] 84% | [14] 79% | [15] 68.2% | [16] 11.9% | [17] 51% | [18] 42.6% | [19] 43.3% | [20] 81.5%

FC(F)(F)c1cccc(-c2nnn(Cc3cc(-c4cccc(Cl)c4)no3)n2)c1
inactive: [1] 113% | [2] 113% | [3] 97.5% | [4] 117% | [5] 109% | [6] 99.1% | [7] 111% | [8] 102% | [9] 96.3% | [10] 101% | [11] 105% | [12] 103% | [13] 88.9% | [14] 97.7% | [15] 104% | [16] 104% | [17] 101% | [18] 103% | [19] 99.4% | [20] 112%

CN1CC(c2ccccc2)C(C(=O)c2ccc(Br)cc2)C12C(=O)Nc1ccccc12 (stereo unspecified)
inactive: [1] 104% | [2] 75.3% | [3] 99.4% | [4] 94.7% | [5] 92.6% | [6] 91.2% | [7] 93.9% | [8] 102% | [9] 103% | [10] 102% | [11] 95.7% | [12] 87.2% | [13] 96.1% | [14] 89.9% | [15] 94.1% | [16] 70.7% | [17] 99% | [18] 78.4% | [19] 97.3% | [20] 114%

C=C1CC[C@@H]2[C@](C)(COC(C)=O)[C@H](OC(C)=O)CC[C@@]2(C)[C@@H]1CC(Nc1ccc(S(=O)(=O)Nc2nccc(C)n2)cc1)C1=CCOC1=O (stereo partly specified)
active: [2] 3.62% | [3] -0.704% | [5] -38.3% | [8] -62.7% | [11] -42% | [12] -28.2% | [13] 9.66% | [19] -72.9% | [20] -7.05%
inactive: [1] 38.5% | [4] 13.3% | [6] 43.2% | [7] 78.6% | [9] 48.5% | [10] 11.2% | [14] 53.6% | [15] 14.6% | [16] 41.5% | [18] 24.2%

COc1ccc(C(=O)/C=C/c2ccc(Cl)cc2)cc1S(N)(=O)=O
active: [2] 3.05% | [10] -57.3% | [16] -55.6%
inactive: [1] 90.8% | [3] 90.1% | [4] 65.8% | [5] 97.4% | [6] 91.7% | [7] 98.3% | [8] 17.7% | [9] 87.1% | [11] 26.3% | [12] 43.6% | [13] 82.5% | [14] 14% | [15] 32% | [18] 46.4% | [19] 10.6%

Oc1ccc(C2OCCO2)c2cccnc12
inactive: [1] 56.7% | [2] 17.3% | [3] 49% | [4] 46.6% | [5] 77% | [6] 31.1% | [7] 86.9% | [8] 36% | [9] 79.2% | [10] 25.8% | [11] 32% | [12] 78.3% | [13] 80.6% | [14] 64.4% | [15] 27.4% | [16] 32% | [18] 51.4% | [19] 38.4% | [20] 63.4%

CCCCCCCCNc1ncnc2c1ncn2Cc1nnc2c3ccccc3c(Cl)nn12
inactive: [1] 49% | [2] 14.8% | [3] 69.9% | [4] 55.4% | [5] 36.1% | [6] 35.5% | [7] 61.8% | [8] 49.9% | [9] 46.9% | [10] 34.5% | [11] 32.8% | [12] 44.1% | [13] 37.6% | [14] 56.2% | [15] 44.8% | [16] 36.5% | [18] 29.9% | [19] 12.8% | [20] 62.9%
